# Measurements published in ChEMBL document CHEMBL3988442, “University of Dundee, Small-Polar-MMV Screening Library” (2021).
# The whole screen tested about 66,000 compounds, of which about 960 (1.5%) showed an effect of 50% or more. The sample holds strong results, similar compounds and a random draw of the others, so the mix is not that of the screen.
# Tested on: Trypanosoma brucei
# Assay: Trypanosoma brucei 72 hour study
# Assay type: functional, organism-based
# Parameters: scale not given: in the data most compounds retested in dose-response had high values
smiles,measurement,setting,value
Nc1cc(N2CCCC(CO)(Cc3ccccc3F)C2)nc(N)n1 (stereo unspecified),Percent Effect,"30 µM, 30.03 µM",15.39%
CCn1nc2c(cc1=O)CN(Cc1coc(-c3ccccc3)n1)CC2,Percent Effect,"30.3 µM, […]",3.49%
CCOCC(=O)N1CCC2(CC1)COCCN2CCN(C)C.O=C(O)C(F)(F)F.O=C(O)C(F)(F)F,Percent Effect,"30.3 µM, […]",-7.88%
CCCNC(c1ccc(F)cc1)c1cccnc1.Cl.Cl (stereo unspecified),Percent Effect,"30 µM, 30.03 µM",-17.83%
CN(C)C(=O)c1ccc(C2CCCNC2)nc1.Cl.Cl (stereo unspecified),Percent Effect,"30.3 µM, […]",-34.47%
Cl.c1nc(CCC2CCCN2)cc(N2CCCCCC2)n1 (stereo unspecified),Percent Effect,"30.3 µM, […]",-0.6472%
COc1ncccc1NC(=O)NCC1CC1,Percent Effect,"30.3 µM, […]",14.51%
COc1ncccc1NC(=O)NCC1CCS(=O)(=O)C1 (stereo unspecified),Percent Effect,"30 µM, 30.03 µM",51.37%
CCN1CCC(CNC(=O)Nc2cccnc2OC)CC1,Percent Effect,"30.3 µM, […]",3.244%
CCOc1ccc(C(=O)N2CCCC(n3nc(C)nc3C)C2)cc1 (stereo unspecified),Percent Effect,10 µM,-77.91%
Cc1nnc(N2CCCC3(CN(c4ccccn4)CCO3)C2)o1.O=C(O)C(F)(F)F (stereo unspecified),Percent Effect,"30.3 µM, […]",1.863%
Cc1cc(NCc2cc(C)oc2C(F)(F)F)n2nc(C)cc2n1,Percent Effect,"30 µM, 30.03 µM",27.35%
COc1ccccc1C1(CNc2cc(C(=O)N(C)C)ccn2)CC1,Percent Effect,"30 µM, 30.03 µM",-21.75%
COc1ccccc1C1(CNc2ccc(C(=O)N(C)C)cn2)CC1,Percent Effect,"30 µM, 30.03 µM",-17.01%
COc1ccccc1C1(CNc2ccnc(C(=O)N(C)C)c2)CC1,Percent Effect,"30 µM, 30.03 µM",98.99%
O=C(Nc1cccnc1)[C@H]1C[C@@H]2CN(Cc3ccc(F)cc3)C[C@H]1O2,Percent Effect,"30.3 µM, […]",-89.84%
CN1CCCC[C@@H]2[C@H]1[C@@H](c1ccccc1)CCN2C(=O)c1cccnc1,Percent Effect,"30.3 µM, […]",-28.46%
CC[C@H](C)[C@H](N)C(=O)N1CC(=O)c2sc(Nc3ccc(F)cc3)nc2C1,Percent Effect,"30.3 µM, […]",54.3%
CS(=O)(=O)NCC1CCCN(C(=O)c2ccc(F)c(F)c2)C1 (stereo unspecified),Percent Effect,"30.3 µM, […]",-25.29%
CS(=O)(=O)NCc1cncc2c1CCN(C(=O)N1CCCC1)C2.Cl,Percent Effect,"30.3 µM, […]",-11.25%
CC(C)Nc1oc(-c2ccc(S(=O)(=O)N(C)C)o2)nc1C#N,Percent Effect,"30 µM, 30.03 µM",-8.182%
Cc1c(Cl)cccc1S(=O)(=O)NCC(O)c1cccn1C (stereo unspecified),Percent Effect,"30.3 µM, […]",15.12%
Cc1ccc(CN2C[C@H](NC(=O)c3nccn3C)[C@H]3OCCC[C@H]32)o1,Percent Effect,"30.3 µM, […]",-18.85%
Cc1csc(C(Cc2ccsc2)NC(=O)CN(C)Cc2ccccn2)n1.Cl (stereo unspecified),Percent Effect,"30.3 µM, […]",18.37%
CC1(C)CC(N(Cc2cccnc2)Cc2cccnc2)CC(C)(C)N1.O=C(O)CC(O)(CC(=O)O)C(=O)O,Percent Effect,"30.3 µM, […]",13.11%
Cc1cccc(CN2CC3(CCN(Cc4ccoc4)CC3)OCC2=O)n1.O=C(O)C(F)(F)F.O=C(O)C(F)(F)F,Percent Effect,"30.3 µM, […]",-93.34%
CCN1C(=O)CC[C@]12CC[C@@H](NC(=O)c1cnccn1)CC2,Percent Effect,"30.3 µM, […]",-18.7%
Cc1nc(-c2cc(C(=O)NCCN3CCOCC3)c3ccccn23)cs1.O=C(O)C(F)(F)F,Percent Effect,"30 µM, 30.03 µM",-1.462%
COc1ccc(-c2cc(C3CCNCC3)nc(C)n2)cc1.Cl,Percent Effect,"30.3 µM, […]",0.4357%
NC(=O)NC(=O)CCN(Cc1ccccc1)CC1CCOCC1,Percent Effect,"30 µM, 30.03 µM",-38.3%
CC1=C[C@@H](CN2CCOCC2)[C@H](C(C)C)C[C@H]1Cc1nnc(C)o1,Percent Effect,"30 µM, 30.03 µM",60.87%
CCn1ccnc1CN1CCCC1C(=O)Nc1nccs1 (stereo unspecified),Percent Effect,"30.3 µM, […]",4.608%
CCCN1CCC(NC(=O)Nc2ccc(OC)c(OC)c2)CC1,Percent Effect,"30.3 µM, […]",-0.7678%
CCC[C@@H]1CN(Cc2cc(C#N)n(C)c2C)C[C@H]1NS(C)(=O)=O,Percent Effect,"30 µM, 30.03 µM",0.9985%
O=C(COc1ccccc1F)N1CCCCC1c1ccn2ccnc2n1 (stereo unspecified),Percent Effect,"30.3 µM, […]",-11.94%
CCN(CC)CCn1c(=O)oc2ccccc21.Cl,Percent Effect,"30 µM, 30.03 µM",-24.39%
Cc1cccc(CNCC2COC3(CCCC3)O2)c1C (stereo unspecified),Percent Effect,"30 µM, 30.03 µM",-15.5%
O=C1CN(C(=O)c2ccc(Cl)cc2)CC(O)CN1Cc1cccs1 (stereo unspecified),Percent Effect,"30.3 µM, […]",99.92%
CS(=O)(=O)N1CCO[C@H]2[C@@H](Oc3ncccc3F)CC[C@@H]21.O=C(O)C(F)(F)F,Percent Effect,"30.3 µM, […]",12.73%
CN(C)C[C@]12COC[C@H]1CN(Cc1ccc3c(c1)OCO3)C2.O=C(O)C(F)(F)F.O=C(O)C(F)(F)F,Percent Effect,"30.3 µM, […]",5.402%
CN(C)C(=O)COC[C@H]1CC[C@@H]2[C@@H](CCN2Cc2ccco2)O1.O=C(O)C(F)(F)F,Percent Effect,"30 µM, 30.03 µM",-23.12%
Cc1nc(C2(O)CCCNCC2)sc1CCOc1ccc(F)cc1.Cl (stereo unspecified),Percent Effect,"30.3 µM, […]",73.77%
Cc1nc(CNc2cccc(Cl)c2Cl)cs1,Percent Effect,"30.3 µM, […]",13.05%
CN1CCC(CCc2ccnc(NC(=O)c3ccccn3)c2)CC1,Percent Effect,"30.3 µM, […]",24.76%
CCc1cc(N2C[C@H](C3CC3)[C@@H](N)C2)nc(N2CCOCC2)n1,Percent Effect,"30 µM, 30.03 µM",-22.85%
COCC(O)CN(C)c1cc(C(F)(F)F)nc(-c2cccnc2)n1 (stereo unspecified),Percent Effect,"30 µM, 30.03 µM",57.96%
CCCNCc1cc2c(C)cc(C)cc2n2c(=O)n(C)nc12,Percent Effect,"30.3 µM, […]",24.54%
COc1ccccc1CNC(=O)Cn1ncc2c1c(C)nn2C,Percent Effect,"30 µM, 30.03 µM",68.66%
COC(=O)c1ccc2c(-c3ccnc(N[C@@H](C)CO)n3)c[nH]c2c1,Percent Effect,"30.3 µM, […]",47.11%
CC(=O)Nc1nc(C(=O)NCCOc2ccccc2F)cs1,Percent Effect,"30.3 µM, […]",-41.52%
O=C(O)C(F)(F)F.c1cncc(N2CCC3(CCCN(c4ccncc4)C3)CC2)c1,Percent Effect,"30.3 µM, […]",-3.759%
